In ChEMBL document CHEMBL3433997, “St. Jude Leishmania screening dataset” (2016):

How the values were obtained:
Type in all cases: functional
[1] = target: Solute carrier family 2, facilitated glucose transporter member 1 (Homo sapiens) (UniProt P11166); assay: ST_JUDE_LEISH: Cytotoxicity at 2uM final concentration against transgenic Leishmania Mexicana promastigotes LmGLUT1 that are glucose transport deficient and complemented with the human glucose transporter GLUT1. Activity is measured by DNA content using SYBR green in vitro
Chain of Solute carrier family 2, facilitated glucose transporter member 1 (Homo sapiens) (P11166 whole entry): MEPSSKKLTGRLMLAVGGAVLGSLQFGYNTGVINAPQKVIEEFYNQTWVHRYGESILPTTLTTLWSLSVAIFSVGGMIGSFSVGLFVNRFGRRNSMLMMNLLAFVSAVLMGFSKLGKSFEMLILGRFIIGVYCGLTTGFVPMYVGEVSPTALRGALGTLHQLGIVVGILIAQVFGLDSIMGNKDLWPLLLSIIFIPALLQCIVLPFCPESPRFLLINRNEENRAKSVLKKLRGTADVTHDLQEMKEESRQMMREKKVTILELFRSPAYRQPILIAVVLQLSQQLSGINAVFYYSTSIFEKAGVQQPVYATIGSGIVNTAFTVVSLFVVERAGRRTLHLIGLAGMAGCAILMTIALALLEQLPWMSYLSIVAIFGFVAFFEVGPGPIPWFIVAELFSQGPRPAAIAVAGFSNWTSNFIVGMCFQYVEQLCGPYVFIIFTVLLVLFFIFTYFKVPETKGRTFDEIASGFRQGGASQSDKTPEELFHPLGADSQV

[2] = target: Hexose transporter 1 (Plasmodium falciparum) (UniProt O97467); assay: ST_JUDE_LEISH: Cytotoxicity at 2uM final concentration against transgenic Leishmania Mexicana promastigotes LmPfHT that are glucose transport deficient and complemented with the Plasmodium falciparum hexose transporter. Activity is measured by DNA content using SYBR green in vitro
[3] = target: Glucose transporter (Leishmania mexicana) (UniProt O61059); assay: ST_JUDE_LEISH: Cytotoxicity at 2uM final concentration against transgenic Leishmania Mexicana promastigotes LmGT2 that are glucose transport deficient and complemented with the L. Mexicana glucose transporter 2. Activity is measured by DNA content using SYBR green in vitro

SMILES | inhibition [1] [%] | inhibition [2] [%] | inhibition [3] [%]
CC(C)CNCc1cccc(-c2ccc(CN(C(=O)NCCc3ccccc3)C3CCN(Cc4ccccc4)CC3)cc2)c1 | 75.8 | 79.1 | 56.8
CC(C)CN(c1nc(C(=O)NNC(=O)[C@H](CC2CC2)NC(=O)c2cc3cc(OCCN4CCCCC4)ccc3o2)cs1)C1CC1 | -3.13 | 0.58 | 0.46
CCCCc1cc(NCC)nc(Nc2ccc(F)cc2)n1 | 18.4 | 10.4 | 4.95
CN(C)CCNC(=O)c1ccc(-c2cnc3ccc(NCc4ccc(Cl)c(Cl)c4)nn23)cc1 | -1.43 | -1.29 | 11.1
O=c1cc(N2CCCNCC2)c(Cl)nn1Cc1ccc(NS(=O)(=O)c2ccc(Oc3ccccc3)cc2)cc1 | 10.6 | 8 | 8.55
c1cc2[nH]c(CCCCc3nc4cc(C5=N[C@H]6CCCC[C@H]6N5)ccc4[nH]3)nc2cc1C1=N[C@H]2CCCC[C@H]2N1 | 10.1 | 9.08 | 8.87
Oc1cc(Nc2ccnc3cc(I)ccc23)ccc1F | 1.98 | -0.07 | 0.37
Cc1cc(CNC(=O)c2ccc(-c3ccc(-c4nc5cc(C(F)(F)F)ccc5[nH]4)s3)cc2)on1 | 4.04 | 3.31 | 1.12
Cc1cc(=O)c2cc(-c3ccc(OC(F)(F)F)cc3)ccc2[nH]1 | -2.2 | 0.49 | -0.86
NC1CCN(CCc2ccc(NS(=O)(=O)c3cccc4ccccc34)cc2)CC1 | -0.69 | -3.38 | 0.61
O=C(Nc1ccc(OC2CCN(CC3CC3)CC2)c(Cl)c1)c1ccc2ncccc2c1 | 8.41 | 9.49 | 7.58
N#Cc1cccc(C(=O)Nc2cccc(-c3ccc(C(=O)Nc4cccnc4)cc3)c2)c1 | 4.01 | 2.59 | 1.36
